The results in this text go back to PMC7819943, “Rice protein-binding microarrays: a tool to detect cis-acting elements near promoter regions in rice”.

In all, about 39,000 sequences were measured (“fluorescence intensity (a.u.)”: median about 4,300, highest 2% from about 39,000 on). Only a selection was taken, and the highest values are over-represented in it overall.

For the test, the target named is T1, OsSMF1 (Oryza sativa, UniProt Q6ZLB0 1-436).
T1 sequence: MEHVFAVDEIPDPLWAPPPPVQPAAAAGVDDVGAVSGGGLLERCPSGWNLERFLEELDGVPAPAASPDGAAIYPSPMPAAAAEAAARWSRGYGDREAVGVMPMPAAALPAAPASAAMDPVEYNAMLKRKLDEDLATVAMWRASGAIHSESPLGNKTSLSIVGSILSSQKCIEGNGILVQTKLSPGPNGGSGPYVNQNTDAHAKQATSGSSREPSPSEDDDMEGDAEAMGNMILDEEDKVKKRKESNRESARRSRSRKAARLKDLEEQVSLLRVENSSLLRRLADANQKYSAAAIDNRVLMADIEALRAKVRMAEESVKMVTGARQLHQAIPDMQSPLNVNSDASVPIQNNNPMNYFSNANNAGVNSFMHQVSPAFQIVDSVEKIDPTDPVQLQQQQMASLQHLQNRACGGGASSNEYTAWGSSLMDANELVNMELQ
Nature of the test: protein-binding microarray (RPBM); PBS, 2% BSA, 51.3 ng/ul salmon testes DNA, 50 uM zinc acetate, 200 nM TF, 25 C, 1 h; high values mean tight binding. The note with it: protein: recombinant; tags: N-terminal polyhistidine and DsRed monomer fusion (pET32a); chain copies: 2; label: CyDye5-dUTP incorporated in the synthesized complementary strand; 3' TTTTT single-stranded linker to array surface; dsDNA, one strand shown. The method, boiled down:
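In PBS with 2% BSA, salmon testes DNA and 50 µM zinc acetate, 200 nM protein was incubated on a custom Agilent array at 25 °C for 1 h and then washed off. The array had been made double-stranded by primer extension with Cy5-dUTP and blocked with 2% BSA. The proteins were transcription factors fused N-terminally to polyhistidine and DsRed, expressed in E. coli BL21-CodonPlus and purified on Ni–NTA. The binding signal is per-feature fluorescence intensity (arbitrary units) from an Axon 4000B scanner.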
For “ACCTGTGAATGTCTCTAGTGTGACGACTCTACTTCAGTTTCGGAGTCACCTAGTGCAG”, the binding signal was 4050 fluorescence intensity (a.u.).
As for “ATGCACTTCCTGTCACGGTCCGGCCCATCCTAGCTGCCGGCGGAGTCACCTAGTGCAG”, the figure is 3290 fluorescence intensity (a.u.).
Turning to “ACATGCAAAGATGCCACATCATCATCCACTATCACTAATTCGGAGTCACCTAGTGCAG”, the binding signal was 17600 fluorescence intensity (a.u.).
Regarding “AAGCTAACTTGTGTTGCCTACACAAGTACTAAAATGGCATCGGAGTCACCTAGTGCAG”, the binding signal is 63600 fluorescence intensity (a.u.).
Regarding “TGTGATGTGGGCATGCGTGTGCGCACGTGTTCTATTGGTGCGGAGTCACCTAGTGCAG”, the binding signal was 17600 fluorescence intensity (a.u.).
With “TATGGTGATCCTAGCGATGAAACCGCCTAGCCCCGTTAGGCGGAGTCACCTAGTGCAG” the figure was 64600 fluorescence intensity (a.u.); with “CTGTTATCTTTCAATAAACCAAGGGAATTTTAGTTTGTTCCGGAGTCACCTAGTGCAG”, 33200 fluorescence intensity (a.u.); with “GATTAATACGACTACTGTCATACGTACTGTACATGTCATGCGGAGTCACCTAGTGCAG”, 3720 fluorescence intensity (a.u.).
As for “CGTATATGTATATATACATACTTTATACACATATATATACCGGAGTCACCTAGTGCAG”, the figure is 3360 fluorescence intensity (a.u.); as for “AATTATCTTGAAGCACCTCAACTCAACCTGATGTCATACACGGAGTCACCTAGTGCAG”, 4390 fluorescence intensity (a.u.); as for “CGGTATCGACGCAGCGTCTGAATGCAAGGGCCCGTGGTCACGGAGTCACCTAGTGCAG”, 27400 fluorescence intensity (a.u.).
As for “AGAAATCAACTTCAAACCTTTATTCTCAACATCAGGAGATCGGAGTCACCTAGTGCAG”, the figure is 26000 fluorescence intensity (a.u.).
As for “CTCCGTTGTGCTCTGTCTCTCTACCGCCACCATCCACTGCCGGAGTCACCTAGTGCAG”, the binding signal was 39200 fluorescence intensity (a.u.).
For the sequence “AATTCTAGGTCCAGCACTGTGCTTACCTGTATAGAAGCCTCGGAGTCACCTAGTGCAG”, the binding signal is 3200 fluorescence intensity (a.u.).
As for “CTCTCTCCTCGTCTTCCTCGCGCTGACTCTTCTCCTCCTCCGGAGTCACCTAGTGCAG”, the figure is 3180 fluorescence intensity (a.u.); as for “CGCTCATGAAGCTCCTTCCCTACGCGCGCTCGCCGAATCGCGGAGTCACCTAGTGCAG”, 44000 fluorescence intensity (a.u.).
As for “TAAAATTTAAATTTTGGCTAATAAGTATAAGCATAACTGTCGGAGTCACCTAGTGCAG”, the figure is 34300 fluorescence intensity (a.u.); as for “GACGCGTACGCACGGTGGGACGCGGTGGTGGGGTGCTGGGCGGAGTCACCTAGTGCAG”, 3920 fluorescence intensity (a.u.).
With “CGCCTTATCCTCCCGCCTTTTCACGTCCCGCCACGCCGACCGGAGTCACCTAGTGCAG” the figure was 4060 fluorescence intensity (a.u.).
On to “CGGATTCTCGTCGGCTTCGGCGACCGGAAGAGGAGAGGAGCGGAGTCACCTAGTGCAG”, for which the binding signal was 3230 fluorescence intensity (a.u.).
With “AGGTGGAGGCGCCGGTGTGGGTGGTGGAGCGGGAGGAGGTCGGAGTCACCTAGTGCAG” the figure was 4096 fluorescence intensity (a.u.).
As for “ATTGACGCGCCTCGGTATTACCTCACTAGCTGCGTCATTGCGGAGTCACCTAGTGCAG”, the binding signal is 6460 fluorescence intensity (a.u.).
In the case of “GAAACGATGGTTTGAGTACTGACTTGGCAATGCTGGTCATCGGAGTCACCTAGTGCAG”, the binding signal was 6280 fluorescence intensity (a.u.).
As for “TTCTCTACCAGCGGCAGCGGCGGCTGGTAGGGAGGAGGAGCGGAGTCACCTAGTGCAG”, the figure is 4860 fluorescence intensity (a.u.); as for “TTGTCCCTATAATAATATGTCACTCAAAATTGCTAATAAACGGAGTCACCTAGTGCAG”, 3400 fluorescence intensity (a.u.); as for “CACATTGAGTCAGCTGCCACGTCGGATAAAACCGGAGTCACGGAGTCACCTAGTGCAG”, 15000 fluorescence intensity (a.u.).
With “TATCAAATTATAGCGCAATTAGGCTCAAAAGATTCAGATTCGGAGTCACCTAGTGCAG” the figure was 26600 fluorescence intensity (a.u.); with “GACTTGTCCATGCATGCATGCATGACTTGTGTTCAGCCACCGGAGTCACCTAGTGCAG”, 3700 fluorescence intensity (a.u.); with “TCAATGATATTTATGTGTGTGACATGTATGTCGAGTTCGTCGGAGTCACCTAGTGCAG”, 4360 fluorescence intensity (a.u.).
As for “AGGACGAGACCCCATCCAACCACCCCAGCCACGTCAGCAACGGAGTCACCTAGTGCAG”, the figure is 34000 fluorescence intensity (a.u.); as for “AAGTTCACAGTGCTGACCACGGTCAAGGTGCCACGTCATCCGGAGTCACCTAGTGCAG”, 35200 fluorescence intensity (a.u.).
“CAAGACGGATTTATTAAGCCTAATTAATCTATCATTAGCGCGGAGTCACCTAGTGCAG”: the binding signal was 4110 fluorescence intensity (a.u.).
As for “CATAGATGGGCTCATCAGTAATGCTCCATATCAACACGACCGGAGTCACCTAGTGCAG”, the figure is 35200 fluorescence intensity (a.u.).
With “TGCAAATTTTCAAAATCGACTACCAGTAGATGTTTACTCCCGGAGTCACCTAGTGCAG” the figure was 14000 fluorescence intensity (a.u.); with “AAGGTTTGGAACATTCTGTTACCTATGAATACTGCACAGGCGGAGTCACCTAGTGCAG”, 11700 fluorescence intensity (a.u.).
With “GTCCGTCTTGTTTTCTCCTGCGTCACAATTGTCCCGTATTCGGAGTCACCTAGTGCAG” the figure was 4280 fluorescence intensity (a.u.).
For “GAATAGCTGCTTGTTAACTAGGGATTAGAGGTGGGGTTTTCGGAGTCACCTAGTGCAG”, the binding signal is 17400 fluorescence intensity (a.u.).
As for “CAAATGTCGATTTGGTTGTGGACATGTCAATGCCGATCAACGGAGTCACCTAGTGCAG”, the figure is 50200 fluorescence intensity (a.u.).
With “CAAATATATTATCAAAATATATTCAATGCTAAATTTAATGCGGAGTCACCTAGTGCAG” the figure was 5300 fluorescence intensity (a.u.).
Turning to “CGCTCCGTCAGCCACGTAGACGCTACGTCGGCCAAAACCGCGGAGTCACCTAGTGCAG”, the binding signal was 14900 fluorescence intensity (a.u.).
With “TATTTTGGAGCGGACGAAGTAATAATATAGTACACGTCGGCGGAGTCACCTAGTGCAG” the figure was 5310 fluorescence intensity (a.u.); with “AACCCTAGCCACTCTCGTTTCATTGGTCTGACTTATTGGGCGGAGTCACCTAGTGCAG”, 14700 fluorescence intensity (a.u.).
For “ACGGATTCCTGTTAATAGAGTGTTTCCGTAATATGTGGCACGGAGTCACCTAGTGCAG”, the binding signal was 3820 fluorescence intensity (a.u.).
As for “TTGCCGGTACTTTGGTACGTCATCCGTGTATAAGTCGGTTCGGAGTCACCTAGTGCAG”, the figure is 5840 fluorescence intensity (a.u.).
As for “TTATTGCAAAATAGAAGGATGACGCCACGACGGCCGCTGCCGGAGTCACCTAGTGCAG”, the figure is 3330 fluorescence intensity (a.u.); as for “CATCTAATTGCCACATAAGCGCCACGTCAACGACACGTTGCGGAGTCACCTAGTGCAG”, 41300 fluorescence intensity (a.u.); as for “CACAGTCGACGACACCCTCCATCTCCGTCCCTCCCACTCCCGGAGTCACCTAGTGCAG”, 7160 fluorescence intensity (a.u.).
As for “AAATTCCACGTGCCACATATTTCGTTCATTTGAGTTTATTCGGAGTCACCTAGTGCAG”, the figure is 8820 fluorescence intensity (a.u.).
For the sequence “GTTACATACTGTGATAGTTTGTTTAATGCTAAATCTAGTACGGAGTCACCTAGTGCAG”, the binding signal was 43300 fluorescence intensity (a.u.).
As to “CCCCTCCCCATCGTCAGCATCTTTCTTTCTCTTCCCATCCCGGAGTCACCTAGTGCAG”, the binding signal was 6610 fluorescence intensity (a.u.).
On to “TGAATGCACGTACTGGTGATGAATCTCTGATGGATGGAAGCGGAGTCACCTAGTGCAG”, for which the binding signal was 3210 fluorescence intensity (a.u.).
“ACCTCCTCCACCTCCATGGCTCACCACCACGTACAGCAAACGGAGTCACCTAGTGCAG”: the binding signal was 3360 fluorescence intensity (a.u.).
Turning to “CAATATGACATTGTATATGTGAATTGAGTGTAACTTGGTTCGGAGTCACCTAGTGCAG”, the binding signal is 3290 fluorescence intensity (a.u.).
With “AGACCGCTCGCGCGTACGTGACGCGATCGGGCAGCGCGGGCGGAGTCACCTAGTGCAG” the figure was 4060 fluorescence intensity (a.u.).
